FXIIa mix inh: inhibitors of human coagulation factor XIIa, pooled mixtures. P00748. purified FXIIa, fluorogenic substrate. inhibition, % at 5 µM. 62,000 tested, 0.2% active. AID 684;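 note: 0% = enzyme without compound and 100% = no enzyme blank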
Target sequence (P00748 20-372 limits assumed): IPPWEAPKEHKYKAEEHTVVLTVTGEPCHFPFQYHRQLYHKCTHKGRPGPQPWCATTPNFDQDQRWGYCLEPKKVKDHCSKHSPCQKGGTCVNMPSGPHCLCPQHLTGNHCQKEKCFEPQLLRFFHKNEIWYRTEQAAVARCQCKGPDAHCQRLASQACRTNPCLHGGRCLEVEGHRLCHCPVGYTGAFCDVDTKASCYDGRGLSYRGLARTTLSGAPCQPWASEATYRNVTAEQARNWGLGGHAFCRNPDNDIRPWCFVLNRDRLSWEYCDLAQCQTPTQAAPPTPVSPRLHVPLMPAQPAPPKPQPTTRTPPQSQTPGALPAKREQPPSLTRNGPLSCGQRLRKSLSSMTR
Target sequence (P00748 373-615 limits assumed): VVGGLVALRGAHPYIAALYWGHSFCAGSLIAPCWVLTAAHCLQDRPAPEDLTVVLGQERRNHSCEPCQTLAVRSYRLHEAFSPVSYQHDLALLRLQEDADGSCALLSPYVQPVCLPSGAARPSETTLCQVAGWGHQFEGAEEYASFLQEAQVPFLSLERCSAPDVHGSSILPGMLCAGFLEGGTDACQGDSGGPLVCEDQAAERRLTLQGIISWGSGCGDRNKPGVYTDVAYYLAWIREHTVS
WNV protease inh: blocks West Nile virus NS2B-NS3 protease activity; 65,000 tested, 0.18% active; z-score (concentration not given with the values); P06935; WNV NS2B-NS3 protease, fluorogenic substrate Ex360/Em465; active compounds read low; in the data active = z-score below about -3
CatG inh: inhibitors of human cathepsin G. P08311. purified enzyme, AMC-tetrapeptide fluorescence, pooled mixtures. inhibition, % at 5 µM (by protocol). 62,000 tested, 0.2% active. AID 581;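 active = inhibition above 20% in each of the two mixture wells holding the compound; inactive = inhibition of 20% or less in either well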;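 note: 0% = enzyme control without mixture and 100% = blank lacking enzyme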
C1s block: blocks human complement C1s protease activity | mean inhibition % of two 10-compound mixtures (active compounds read high), % at 5 µM (by protocol) | AID 538 | purified C1s, fluorogenic AMC substrate, pooled mixtures | P09871 | 62,000 tested, 0.16% active;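 active = inhibition above 20% in each of the two 10-compound mixture wells holding the compound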;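 note: 0% = enzyme wells lacking compound mixture and 100% = no-enzyme blank wells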
FXIa inh mix: factor XIa (human) inhibition, mixture screen; P03951; purified FXIa, fluorogenic substrate, pooled mixtures; inhibition, % at 5 µM; 62,000 tested, 0.19% active; AID 680;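 note: each value is inhibition by a whole ten-compound pool holding the compound; 0% = enzyme with no mixture and 100% = wells lacking enzyme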
MMP-13 inhibitor: inhibitors of human MMP13. 65,000 tested, 0.07% active. AID 570. MMP-13 fTHP FRET cleavage, Mca fluorescence. inhibition, % at 4 µM. P45452;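 active = inhibition above the mean of compound-free control plate wells plus 3 SD, cut at about 14% in these data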;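 note: 0% = DMSO wells and 100% = wells with reference MMP-13 inhibitor after basal subtraction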
* marks the source's active call; other numbers are inactive results; i = inactive; x = not tested or not shown. A selection: hits, their analogues and other compounds. The true share with any hit is near 0.82%. Cut-off read from the data, not from the text of the source, unless noted: active = inhibition above about 20% (passing the limit was not always enough); inactive = the rest.

SMILES	FXIIa mix inh	WNV protease inh	CatG inh	C1s block	FXIa inh mix	MMP-13 inhibitor
CCc1cc2c3c(c(=O)oc2cc1O)CCCC3	4	3.8	-2	-75	-3	i
COc1ccc(N2CCN(C(=O)c3cn(C)c(=O)c4c3c3ccccc3n4C)CC2)cc1	7	-3.8*	10	4	-3	-1
Cc1sc2nc(SCC(=O)c3cc(C)n(CC4CCCO4)c3C)n(C(C)C)c(=O)c2c1C (configuration not stated)	4	-0.84	13	17	5	-1
CCOC(=O)c1c(C)n(C)c2ccc(OC)c(NC(=O)CN3CCCCC3)c12	x	-3.4*	x	x	x	11
COc1cccc(NC(=O)CSc2nc3n[nH]c(C)c3c(=N)n2-c2cccc(OC)c2)c1	x	-3.1*	x	x	x	0
CCOc1ccccc1N(CC(=O)NC1CCCC1)C(=O)CCC(=O)Nc1cc(C)on1	4	-8.6*	-2	-3	2	0
COC(=O)c1c(NC(=O)CC2NCCNC2=O)sc2c1CCCC2 (configuration not stated)	-35	-1.5	7	-3	-2	2
CCOC(=O)CN1C(=O)CSc2ccccc21	8	-0.59	2	-30	7	-1
COC(=O)c1c(NC(=O)C2CC2)sc2c1CCCC2	-3	-3.6*	8	11	14	0
CCOC(=O)c1[nH]c2ccccc2c1NC(=O)COC	7	1.7	4	-17	1	-13
CC(=O)Nc1ccc(S(=O)(=O)N(C)CC(=O)Nc2ccccc2N2CCOCC2)cc1	6	-0.78	-8	-10	-1	4
Cc1noc(NS(=O)(=O)c2ccc(NC(=O)CSc3ncccn3)cc2)c1C	18	-0.63	-1	-12	6	9
CC(O)C(=O)NCCOCCOCCNC(=O)C(C)O (configuration not stated)	1	0.23	15	16	6	-4
COc1ccccc1Nc1nc(-c2cccs2)cs1	2	-0.49	10	58*	5	-12
NC(=O)C1CCN(CC(=O)N2c3ccccc3CCc3ccccc32)CC1	30*	-0.96	11	12	7	-6
COc1ccccc1-c1cc(C(=O)NC(C)c2ccccc2)no1 (configuration not stated)	-3	-0.89	33*	7	9	-1
Nc1ccc(S(=O)(=O)Nc2ccccn2)cc1	4	-3.1*	-1	-46	-9	-7
COC(=O)c1sc(N2C(=O)C(O)=C(C(=O)c3ccc(C)o3)C2c2ccc(F)cc2)nc1C (configuration not stated)	4	-0.88	59*	20	40*	-4
COC(=O)c1cc(NC(=O)C2CC=CCC2C(=O)O)cc(C(=O)OC)c1 (configuration not stated)	-16	-0.57	11	0	0	0
CCn1c(=O)cc(SCC(=O)NCCCN2CCN(c3ccccc3F)CC2)c2ccccc21	2	2.4	27	6	18	-5
CC(=O)Nc1ccc(N/C=C/C(=O)C(C)(C)C)cc1	4	-0.01	8	5	21*	0
CC1CCN(c2nc(-c3ccccc3)cc(C(F)(F)F)n2)CC1	4	-0.67	10	39	1	-2
Cc1ccc(C(=O)c2cc(C)sc2NC(=O)CN2CCN(C(=O)c3ccco3)CC2)cc1	21*	-0.97	10	9	12	0
COc1ccc(CCNC(=O)CSc2nnc(-c3ccc(F)cc3)o2)cc1OC	4	-6.1*	9	4	11	1
CCCc1nc(SCC(N)=O)[nH]c(=O)c1CC	39	-0.68	7	-6	15	-1
SMILES	FXIIa mix inh	WNV protease inh	CatG inh	C1s block	FXIa inh mix	MMP-13 inhibitor
COC(=O)c1ccc(C2C(C(=O)OCC(C)C)=C(C)N=C3SCCC(=O)N32)cc1 (configuration not stated)	9	-0.18	-2	2	29*	-4
O=C(OCCN1C(=O)c2ccccc2C1=O)c1cc(S(=O)(=O)N2CCOCC2)ccc1F	6	-3.1*	9	6	4	-1
O=C(NC1CCCc2ccccc21)C1CCC(CNc2c(N3CCOCC3)c(=O)c2=O)CC1 (configuration not stated)	-15	-0.2	5	12	6	-5
Cc1ccc(NS(=O)(=O)c2cc(C(=O)N3CCOCC3)ccc2C)cc1C	3	0.11	14	21*	7	-3
CCOC(=O)N1CCN(C(=O)CN(c2cccc(C)c2)S(=O)(=O)c2ccc(C)cc2)CC1	9	-0.29	10	58*	7	-1
Cc1cccc(-n2c(Cc3cc(=O)[nH]c(=O)[nH]3)nnc2SCC(=O)N2CCCCC2)c1	11	-1.3	0	-5	21*	6
Cc1cc(NC(=O)c2oc3ccccc3c2C)ccc1-n1cnnn1	2	-5.5*	-14	-11	4	-2
N#CC1=C(N)N(c2ccccc2Sc2ccccc2)C(=O)C1	-13	-0.59	10	5	1	3
NC(=O)C1CCN(C(=O)CSc2nc3c(c(-c4ccccc4)n2)CCCC3)CC1	10	0.03	-7	-33	-9	-1
CC1=C(C#N)C(=O)OC(C)(C)C1	x	-8.2*	x	x	x	4
CC1(C)CC(=NO)CC(C)(C)N1	0	0.33	10	4	0	6
CC12CCC(C(=O)NCc3ccccc3)(OC1=O)C2(C)C (configuration not stated)	-3	-0.67	-2	-31	6	2
CCOC(=O)c1cc(C)n(-c2ccc(OC)c(OC)c2)c1C	x	0.07	x	x	x	-4
COc1ccc(C(NC(=O)CNC(C)=O)C(=O)Nc2ccc3c(c2)OCCO3)cc1 (configuration not stated)	7	-0.67	8	5	2	0
CC(=C1C(=O)c2ccccc2C1=O)N1CCC(C(N)=O)(N2CCCCC2)CC1	7	0.85	-2	4	0	2
C=CCNC(=O)C1CC(=O)N(c2ccc(OCC(=O)Nc3ccccc3)cc2)C1 (configuration not stated)	2	-2.1	1	4	-3	7
Cc1nn(Cc2ccccc2)c(C)c1NC(=O)CSc1nc2sc3c(c2c(=O)n1C)CCC3	3	-0.04	8	-12	5	-1
COc1ccccc1-c1cc(C(=O)NC(C)C)no1	5	0.45	13	7	7	-6
COC(=O)C1=C(C)N=C2SCCC(=O)N2C1c1ccc(C(=O)OC)cc1 (configuration not stated)	-1	0.04	6	-3	-6	0
CCN(CC)CCNC(=O)c1ccc(NC(C)=O)cc1	4	-0.24	2	3	1	-3
O=C(Oc1ccccc1)c1c(Cl)cccc1P(=O)(O)O	x	-0.12	x	x	x	7
O=C(NCCN1CCOCC1)c1cc2ccccc2o1	34*	-0.91	-1	5	9	-1
Cc1csc(CCc2nc(C)cs2)n1	22*	0.56	10	2	-1	0
CCC(C)(C)n1nnnc1C(c1ccc(OC)c(OC)c1)N1CCN(c2ccc(F)cc2)CC1 (configuration not stated)	48*	0.42	-2	2	13	0
Cc1ccc(CS(=O)(=O)CCC(=O)NCCN2CCCC2)cc1	10	-1.6	10	16	8	1

High-throughput results as filed in PubChem BioAssay.
